Reference: PubChem BioAssay (NCI)
About 83,000 compounds went through this panel and 20% of them were active in at least one assay; those are over-represented in the sample as a whole.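 How to read the values: 0–100, growth inhibition (40 = 60% inhibited); 0, no net growth; -100 to 0, cell death (-40 = 40% of starting cells died; -100 = all dead).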 Active and inactive are the calls of the source. Rule for the calls: active = growth percent below 10; inactive = the rest.

Experiments:
Assay in all cases: NCI-60 one-dose screen, 48 h (100 = growth as untreated, 0 = no growth, -100 = all killed)
Settings in all cases: 10 µM unless noted
NCI-H23 lung = tested on: NCI-H23 lung
NCI-H226 lung = tested on: NCI-H226 lung
NCI-H322M lung = tested on: NCI-H322M lung
HOP-62 NSCLC = tested on: HOP-62 NSCLC
NCI-H460 lung = tested on: NCI-H460 lung
HOP-92 NSCLC = tested on: HOP-92 NSCLC
A549/ATCC NSCLC = tested on: A549/ATCC NSCLC
786-0 renal = tested on: 786-0 renal
COLO 205 colon = tested on: COLO 205 colon
DU-145 prostate = tested on: DU-145 prostate
K-562 leukemia = tested on: K-562 leukemia
MALME-3M melanoma = tested on: MALME-3M melanoma
MDA-MB-231 breast = tested on: MDA-MB-231 breast
RXF 393 renal = tested on: RXF 393 renal
SF-268 CNS = tested on: SF-268 CNS
SF-295 CNS = tested on: SF-295 CNS
SF-539 CNS = tested on: SF-539 CNS
UACC-257 melanoma = tested on: UACC-257 melanoma
M14 melanoma = tested on: M14 melanoma

Measured: growth

COc1ccc(-c2cnc(SCC(=O)Nc3ccc(-c4nc5ccccc5s4)cc3)n2-c2ccc(OC)cc2)cc1
inactive: NCI-H23 lung 101% | NCI-H226 lung 105% | NCI-H322M lung 102% | HOP-62 NSCLC 106% | NCI-H460 lung 110% | HOP-92 NSCLC 93.6% | A549/ATCC NSCLC 101% | 786-0 renal 102% | COLO 205 colon 112% | DU-145 prostate 120% | K-562 leukemia 108% | MALME-3M melanoma 129% | MDA-MB-231 breast 111% | RXF 393 renal 121% | SF-268 CNS 100% | SF-295 CNS 113% | SF-539 CNS 102% | UACC-257 melanoma 116% | M14 melanoma 112%

c1ccc2nc(Cn3c[n+](Cc4ccc5ccccc5n4)c4ccccc43)ccc2c1
inactive: NCI-H23 lung 32% | NCI-H226 lung 37.1% | NCI-H322M lung 78.1% | HOP-62 NSCLC 53.8% | NCI-H460 lung 32.4% | A549/ATCC NSCLC 54% | 786-0 renal 66.7% | DU-145 prostate 60.8% | K-562 leukemia 17.8% | MALME-3M melanoma 20.3% | MDA-MB-231 breast 26.4% | RXF 393 renal 44.1% | SF-268 CNS 54.9% | SF-295 CNS 55.5% | SF-539 CNS 41.5% | M14 melanoma 21.7%
active: HOP-92 NSCLC -8.16% | COLO 205 colon 6.96% | UACC-257 melanoma -9.49%

Cc1cnc2nc(-c3ccc(N(C)C)cc3)cn2c1
inactive: NCI-H23 lung 93.2% | NCI-H226 lung 102% | NCI-H322M lung 110% | HOP-62 NSCLC 99.5% | NCI-H460 lung 114% | HOP-92 NSCLC 104% | A549/ATCC NSCLC 95.5% | 786-0 renal 91.5% | COLO 205 colon 120% | DU-145 prostate 109% | K-562 leukemia 97.1% | MALME-3M melanoma 97.8% | MDA-MB-231 breast 107% | RXF 393 renal 79.7% | SF-268 CNS 122% | SF-295 CNS 106% | SF-539 CNS 100% | UACC-257 melanoma 102% | M14 melanoma 100%

O=C1/C=C/[C@@H](O)[C@@H]2C[C@@H](O)C[C@H]2/C=C/CCC[C@H](CO)O1
inactive: NCI-H23 lung 13.5% | NCI-H322M lung 41.7% | HOP-62 NSCLC 43.6% | NCI-H460 lung 45.1% | HOP-92 NSCLC 58.3% | A549/ATCC NSCLC 31.3% | DU-145 prostate 92.9% | K-562 leukemia 46.8% | SF-268 CNS 20.6% | SF-295 CNS 23.9% | SF-539 CNS 34.8% | UACC-257 melanoma 29.9% | M14 melanoma 11.6%
active: NCI-H226 lung -63.4% | 786-0 renal -59.6% | COLO 205 colon -71.6% | MALME-3M melanoma 7.5% | MDA-MB-231 breast 3.23% | RXF 393 renal -29.9%

N#CSCC1CC(O)(c2ccccc2)C(c2ccccc2)C(c2ccc(Cl)cc2)O1 (centres undefined)
active: NCI-H23 lung -78.6% | HOP-62 NSCLC 5.71% | NCI-H460 lung -68.7% | HOP-92 NSCLC -29.6% | A549/ATCC NSCLC -53.7% | 786-0 renal -74.3% | COLO 205 colon -98.3% | DU-145 prostate -68.2% | K-562 leukemia -6.84% | MALME-3M melanoma -80.8% | MDA-MB-231 breast -52.2% | RXF 393 renal -91.5% | SF-268 CNS -34.1% | SF-295 CNS -77.9% | SF-539 CNS -96.4% | UACC-257 melanoma -70.2% | M14 melanoma -77.8%
inactive: NCI-H226 lung 19.7% | NCI-H322M lung 52.3%

c1ccc(-c2n(Cc3ccc4ccccc4c3)cc[n+]2Cc2ccc3ccccc3c2)cc1
active: NCI-H23 lung -38.7% | NCI-H226 lung -9.03% | NCI-H322M lung 8.84% | HOP-62 NSCLC -44.8% | NCI-H460 lung -78.5% | HOP-92 NSCLC -69.6% | 786-0 renal -80.7% | COLO 205 colon -79.1% | DU-145 prostate 4.64% | K-562 leukemia -36.7% | MALME-3M melanoma -67.8% | MDA-MB-231 breast -82.7% | RXF 393 renal -84.7% | SF-268 CNS -58.2% | SF-295 CNS -51% | SF-539 CNS -34.7% | UACC-257 melanoma -57.1% | M14 melanoma -60.5%
inactive: A549/ATCC NSCLC 12.5%

Cc1csc(C#Cc2cncc(O)c2)n1
inactive: NCI-H23 lung 111% | NCI-H226 lung 109% | NCI-H322M lung 113% | HOP-62 NSCLC 110% | NCI-H460 lung 121% | HOP-92 NSCLC 121% | A549/ATCC NSCLC 108% | 786-0 renal 105% | COLO 205 colon 105% | DU-145 prostate 116% | K-562 leukemia 127% | MALME-3M melanoma 96.7% | MDA-MB-231 breast 107% | RXF 393 renal 69.9% | SF-268 CNS 131% | SF-295 CNS 121% | SF-539 CNS 108% | UACC-257 melanoma 98.5% | M14 melanoma 111%

O=C(Nc1cccc(Cl)c1)Nc1cccc(Cl)c1
inactive: NCI-H23 lung 35.8% | NCI-H226 lung 81.1% | NCI-H322M lung 79.1% | HOP-62 NSCLC 88.2% | NCI-H460 lung 52% | HOP-92 NSCLC 87.6% | A549/ATCC NSCLC 52.4% | 786-0 renal 77.1% | COLO 205 colon 89.2% | DU-145 prostate 78.6% | K-562 leukemia 19.6% | MALME-3M melanoma 68.1% | MDA-MB-231 breast 85.3% | RXF 393 renal 132% | SF-268 CNS 88.6% | SF-295 CNS 24.8% | SF-539 CNS 91.4% | UACC-257 melanoma 105% | M14 melanoma 75.7%

CCOC(=O)C(Br)=P(c1ccccc1)(c1ccccc1)c1ccccc1
inactive: NCI-H23 lung 109% | NCI-H226 lung 104% | NCI-H322M lung 99.4% | HOP-62 NSCLC 114% | NCI-H460 lung 116% | HOP-92 NSCLC 101% | A549/ATCC NSCLC 106% | 786-0 renal 103% | COLO 205 colon 103% | DU-145 prostate 124% | K-562 leukemia 105% | MALME-3M melanoma 94.3% | MDA-MB-231 breast 92.6% | RXF 393 renal 79.9% | SF-268 CNS 120% | SF-295 CNS 110% | SF-539 CNS 101% | UACC-257 melanoma 98.9% | M14 melanoma 111%

Nc1nc(NC2CC2)c2ncn(C3C=CC(CO)C3)c2n1 (centres undefined)
inactive: NCI-H23 lung 107% | NCI-H226 lung 91.4% | NCI-H322M lung 94% | HOP-62 NSCLC 104% | NCI-H460 lung 118% | HOP-92 NSCLC 97% | A549/ATCC NSCLC 108% | 786-0 renal 107% | COLO 205 colon 121% | DU-145 prostate 126% | K-562 leukemia 84.2% | MALME-3M melanoma 105% | MDA-MB-231 breast 98.5% | SF-268 CNS 126% | SF-295 CNS 106% | SF-539 CNS 118% | UACC-257 melanoma 100% | M14 melanoma 116%
active: RXF 393 renal -4.67%

CCOC(=O)C1=CCC(n2cc(C)c(=O)[nH]c2=O)O1 (centres undefined)
inactive: NCI-H23 lung 102% | NCI-H226 lung 89.5% | NCI-H322M lung 101% | HOP-62 NSCLC 104% | NCI-H460 lung 114% | HOP-92 NSCLC 65% | A549/ATCC NSCLC 96.7% | 786-0 renal 105% | COLO 205 colon 90.1% | DU-145 prostate 119% | K-562 leukemia 99.4% | MALME-3M melanoma 120% | MDA-MB-231 breast 97.3% | SF-268 CNS 117% | SF-295 CNS 116% | SF-539 CNS 101% | UACC-257 melanoma 96.3% | M14 melanoma 106%
active: RXF 393 renal -5.82%

Cc1n(Cc2ccc3ccccc3c2)c2ccccc2[n+]1Cc1ccc2ccccc2c1
active: NCI-H23 lung -29.5% | NCI-H226 lung -9.12% | NCI-H322M lung 9.37% | HOP-62 NSCLC -62% | NCI-H460 lung -73.9% | HOP-92 NSCLC -68.2% | A549/ATCC NSCLC 8.96% | 786-0 renal -92.8% | COLO 205 colon -77.1% | DU-145 prostate 0.672% | K-562 leukemia -63.1% | MALME-3M melanoma -39.7% | MDA-MB-231 breast -83.6% | RXF 393 renal -88% | SF-268 CNS -67.6% | SF-295 CNS -37.6% | SF-539 CNS -56.4% | UACC-257 melanoma -53.9% | M14 melanoma -69%

O=C(Nc1ccc2c(c1)C(=O)c1ccccc1-2)c1ccccc1
inactive: NCI-H23 lung 95% | NCI-H226 lung 97.6% | NCI-H322M lung 101% | HOP-62 NSCLC 44.3% | NCI-H460 lung 87.4% | HOP-92 NSCLC 82.1% | A549/ATCC NSCLC 100% | 786-0 renal 52.1% | COLO 205 colon 97.8% | DU-145 prostate 81.9% | K-562 leukemia 81.2% | MALME-3M melanoma 90.2% | MDA-MB-231 breast 81.9% | RXF 393 renal 99.2% | SF-268 CNS 65.2% | SF-295 CNS 103% | SF-539 CNS 52.6% | UACC-257 melanoma 111% | M14 melanoma 88%

O=C1NCCc2c1noc2-c1ccccc1
inactive: NCI-H23 lung 99.5% | NCI-H226 lung 104% | NCI-H322M lung 101% | HOP-62 NSCLC 94.9% | NCI-H460 lung 107% | HOP-92 NSCLC 104% | A549/ATCC NSCLC 79.7% | 786-0 renal 96.5% | COLO 205 colon 103% | DU-145 prostate 104% | K-562 leukemia 108% | MALME-3M melanoma 108% | MDA-MB-231 breast 122% | RXF 393 renal 105% | SF-268 CNS 93.7% | SF-295 CNS 97.8% | SF-539 CNS 94.7% | UACC-257 melanoma 101% | M14 melanoma 101%

CC[C@@H](c1ccc(O)c(O)c1)[C@@H](CC)c1ccc(O)c(O)c1
inactive: NCI-H23 lung 96.6% | NCI-H226 lung 105% | NCI-H322M lung 97% | HOP-62 NSCLC 106% | NCI-H460 lung 111% | HOP-92 NSCLC 69.6% | A549/ATCC NSCLC 107% | 786-0 renal 100% | DU-145 prostate 110% | K-562 leukemia 31.8% | MALME-3M melanoma 39.2% | MDA-MB-231 breast 89.7% | RXF 393 renal 71.5% | SF-268 CNS 98% | SF-295 CNS 130% | SF-539 CNS 102% | UACC-257 melanoma 101% | M14 melanoma 62.4%
active: COLO 205 colon 9.38%

COc1ccc2c(c1)sc1nc(-c3ccc(N(C)C)cc3)cn12
inactive: NCI-H23 lung 99.2% | NCI-H226 lung 139% | NCI-H322M lung 98.2% | HOP-62 NSCLC 105% | NCI-H460 lung 85% | HOP-92 NSCLC 34.3% | A549/ATCC NSCLC 96.6% | 786-0 renal 89.7% | COLO 205 colon 93.7% | DU-145 prostate 103% | K-562 leukemia 80% | MALME-3M melanoma 112% | MDA-MB-231 breast 122% | RXF 393 renal 114% | SF-268 CNS 93.1% | SF-295 CNS 98.7% | SF-539 CNS 99.4% | UACC-257 melanoma 95.8% | M14 melanoma 103%
